Measured values taken from PubChem BioAssay (Tox21).
Records with an inconclusive call do not appear. Where a call stands in place of a potency, no number is given. Some compounds were tested as several samples or in several runs, with calls that do not always agree. Calls of active or inactive are those of the source. Unless noted, calls come from the whole dose curve.

Assays:
[1] = Nuclear factor erythroid 2-related factor 2/antioxidant responsive element (Nrf2/ARE) small molecule agonists: qHTS cell viability counter screen in human keratinocytes (AID 1919968; active = well fitted curve in the direction sought with a large enough effect in the repeat runs; an effect the other way counts as inactive or inconclusive; note: nearly all actives have a fitted effect of over 55% in size)
Outline: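 Cytotoxicity was multiplexed with the Nrf2/ARE luciferase assay in the same wells. Stably transfected HaCaT keratinocytes were treated with test compounds for 23 h at 37 C. Cell viability was then measured by CellTiter-Fluor fluorescence.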

[2] = Nuclear factor erythroid 2-related factor 2/antioxidant responsive element (Nrf2/ARE) small molecule agonists: luciferase reporter gene qHTS assay in human keratinocytes (AID 1919969); note: nearly all actives have a fitted effect of over 35% in size
[3] = molecular target: Gonadotropin-releasing hormone receptor (Homo sapiens) (UniProt P30968); assay: Human gonadotropin-releasing hormone receptor (GnRHR) small molecule agonists, calcium flux assay in GnRHR-HEK293 cells (AID 1920063); note: nearly all actives have a fitted effect of over 35% in size
Outline: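 Agonist activity was measured as intracellular calcium flux in HEK293 cells engineered to stably express human GnRHR. After dye loading for 1 hour at 37 C, compounds in DMSO were added and fluorescence was followed for 3 minutes.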

[4] = molecular target: KiSS-1 receptor (Homo sapiens) (UniProt Q969F8); assay: Human kisspeptin (KISS1R) small molecule agonists, calcium flux assay in KISS1R-HEK293 cells (AID 1920064; active = well fitted curve in the direction sought with a large enough effect in the repeat runs; an effect the other way counts as inactive or inconclusive)
Outline: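 Agonist activity is monitored as intracellular calcium rise in engineered HEK293 cells carrying human KISS1R. Cells are dye-loaded for 1 h at 37 C before compound addition, and fluorescence is recorded for 3 min.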

[5] = G protein-coupled receptor (GPCR) small molecule agonists, calcium flux assay: HEK293 wild type cell line counter screen (AID 1920065)
Outline: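 Seed cells, incubate 18 h (37 C, 5% CO2); add calcium dye, 1 h at 37 C; pin-transfer compounds, ATP control or DMSO; read fluorescence 480/540 nm each second for 3 min.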

[6] = p53 small molecule agonists, cell-based qHTS assay with human liver microsomes (AID 1963577);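 note: p53 response element beta-lactamase reporter cells with liver microsomes plus NADPH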
Outline: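 Reporter activation was measured by LiveBLAzer fluorescence intensity in p53RE-bla cells, which had been exposed to compounds for 16 h at 37 C alongside 0.5 mg/mL human liver microsomes and 0.5 mg/mL NADPH (final concentrations).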

[7] = p53 small molecule agonists, cell-based qHTS assay with rat liver microsomes (AID 1963578)
Outline: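 Compound in DMSO added to p53RE-bla cells 5 h post-plating; rat microsomes/NADPH 0.5 mg/mL final; 16 h, 37 C; LiveBLAzer 2 h RT.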

[8] = p53 small molecule agonists, cell-based qHTS assay with human liver microsomes: qHTS cell viability counter screen (AID 1963579); note: nearly all actives have a fitted effect of over 45% in size
Outline: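 HLM-supplemented (0.5 mg/mL final) and NADPH-supplemented (0.5 mg/mL final) p53RE-bla cultures, 4,000 cells per well, were dosed with compounds in DMSO for 16 h at 37 C; luminescent ATP detection (CellTiter-Glo, 30 min, room temperature) quantified surviving cells.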

[9] = p53 small molecule agonists, cell-based qHTS assay with rat liver microsomes: qHTS cell viability counter screen (AID 1963580); note: nearly all actives have a fitted effect of over 45% in size
Outline: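 Rat liver microsome (0.5 mg/mL final) and NADPH (0.5 mg/mL final) co-incubation with compounds for 16 h at 37 C on HCT-116 p53RE-bla cells; cytotoxicity taken from intracellular ATP luminescence.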

[10] = p53 small molecule agonists, cell-based qHTS assay (AID 1963582; active = well fitted activation curve with a large enough effect in the signal ratio in the repeat runs, not every such curve was filed as active; the % refers to the signal ratio)
Outline: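 Cells carrying a p53-responsive bla reporter are treated with test compounds for 16 h at 37 C; beta-lactamase activity is then detected with LiveBLAzer B/G FRET substrate after 2 h at room temperature.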

[11] = molecular target: 5-hydroxytryptamine receptor 2A (Homo sapiens) (UniProt P28223); assay: 5-hydroxytryptamine receptor 2A (HTR2A) small molecule antagonists, cell-based qHTS assay (AID 1963586); note: nearly all actives have a fitted effect of over 45% in size
Outline: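 CHO cells stably expressing human HTR2A were plated for 18 h at 37 C, then loaded with calcium dye for 1 h. Compounds were preincubated 5 min at room temperature before DOI (4 nM solution) was added. Kinetic fluorescence was read for 3 min.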

[12] = molecular target: 5-hydroxytryptamine receptor 2A (Homo sapiens) (UniProt P28223); assay: 5-hydroxytryptamine receptor 2A (HTR2A) small molecule agonists, cell-based qHTS assay (AID 1963587); note: nearly all actives have a fitted effect of over 30% in size
Outline: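 Kinetic calcium-flux fluorescence (2 min, 1 sec intervals) after compound addition in agonist mode. HTR2A-CHO cells were cultured 18 h, then dye-loaded 1 h at 37 C.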

[13] = molecular target: Muscarinic acetylcholine receptor M1 (Homo sapiens) (UniProt P11229); assay: Cholinergic receptor muscarinic 1 (CHRM1) small molecule antagonists, cell-based qHTS assay (AID 1963588); note: nearly all actives have a fitted effect of over 40% in size
Outline: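 Compounds were tested at 15 concentrations in three independent runs. Dye-loaded CHRM1-CHO cells were exposed 5 min at room temperature before stimulation by acetylcholine added at 50nM. Intracellular calcium was read kinetically on FDSS for 3 min.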

[14] = molecular target: Muscarinic acetylcholine receptor M1 (Homo sapiens) (UniProt P11229); assay: Cholinergic receptor muscarinic 1 (CHRM1) small molecule agonists, cell-based qHTS assay (AID 1963589); note: nearly all actives have a fitted effect of over 35% in size
Outline: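 Cells were plated and incubated 18 h at 37 C/5% CO2, loaded with calcium dye for 1 h at 37 C, then treated with compounds in DMSO. Fluorescence was recorded kinetically at 1 sec intervals.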

[15] = cAMP Responsive Elements (CRE) small molecule agonists, cell-based qHTS assay (AID 1963590)
Outline: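 Cells carrying a CRE-driven beta-lactamase reporter (HEK 293T) are seeded, incubated overnight (18 h), and treated with test compounds for 3 h at 37 C; reporter activity is then detected with a FRET substrate after 2 h at room temperature.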

[16] = cAMP Responsive Elements (CRE) small molecule antagonists, cell-based qHTS assay (AID 1963591; active = well fitted inhibition curve with a large enough effect in the signal ratio in the repeat runs, not every such curve was filed as active; the % refers to the signal ratio)
Outline: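 Cells (CRE-bla HEK 293T, DMEM with 10% dialyzed FBS and 25 mM HEPES) are seeded and incubated 18 h. Compounds are added with NKH477 agonist at 0.25 uM final for 3 h, then FRET substrate for 2 h.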

[17] = molecular target: Beta-2 adrenergic receptor (Homo sapiens) (UniProt P07550); assay: Adrenergic beta2 receptor (ADRB2) small molecule antagonists, cell-based qHTS assay (AID 1963592); note: series mostly up to about 92 µM; nearly all actives have a fitted effect of over 50% in size
Outline: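 Assay format: CHO-ADRB2 cells, 18-20hr seeding at 37C/5% CO2, then compound plus 1nM isoproterenol agonist mix for 0.5hr RT. Homogeneous time-resolved fluorescence cAMP detection after 1hr, expressed as 665/615 nm ratio.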

[18] = molecular target: Beta-2 adrenergic receptor (Homo sapiens) (UniProt P07550); assay: Adrenergic beta2 receptor (ADRB2) small molecule agonists, cell-based qHTS assay (AID 1963593); note: potency is the fitted concentration of half-maximal effect;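 for activation: CHO cells stably overexpressing human ADRB2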
Outline: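 CHO cells stably over-expressing ADRB2 were plated overnight at 37C, then dosed with compounds plus a stimulation mix containing 100uM IBMX and 25uM Ro-20-1724 for 0.5hr at room temperature. cAMP was measured by HTRF competition, 1hr.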

[19] = molecular target: D(2) dopamine receptor (Homo sapiens) (UniProt P14416); assay: Dopamine D2 receptor (DRD2) small molecule agonists, cell-based qHTS assay (AID 1963594); note: nearly all actives have a fitted effect of over 35% in size
Outline: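 cAMP accumulation in DRD2-HEK293 cells measured by HTRF after 1 h detection; compounds added 10 min before NKH477 (200nM […]) forskolin-analogue stimulation, 30 min at room temperature, with Ro20-1724 present at 0.1 mM final.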

[20] = molecular target: D(2) dopamine receptor (Homo sapiens) (UniProt P14416); assay: Dopamine D2 receptor (DRD2) small molecule antagonists, cell-based qHTS assay (AID 1963595; active = well fitted inhibition curve with a large enough effect in the signal ratio in the repeat runs, with a control signal flat; the % refers to the signal ratio)
Outline: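 DRD2-HEK293; 0.1 mM Ro20-1724; cpd 10 min RT; NKH477 200 nM + quinpirole 12 nM, 30 min RT; HTRF cAMP (cAMP-d2/anti-cAMP cryptate), 665/620 nm ratio after 1 h.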

KiSS-1 receptor (Homo sapiens), sequence (Q969F8 whole entry, looked up): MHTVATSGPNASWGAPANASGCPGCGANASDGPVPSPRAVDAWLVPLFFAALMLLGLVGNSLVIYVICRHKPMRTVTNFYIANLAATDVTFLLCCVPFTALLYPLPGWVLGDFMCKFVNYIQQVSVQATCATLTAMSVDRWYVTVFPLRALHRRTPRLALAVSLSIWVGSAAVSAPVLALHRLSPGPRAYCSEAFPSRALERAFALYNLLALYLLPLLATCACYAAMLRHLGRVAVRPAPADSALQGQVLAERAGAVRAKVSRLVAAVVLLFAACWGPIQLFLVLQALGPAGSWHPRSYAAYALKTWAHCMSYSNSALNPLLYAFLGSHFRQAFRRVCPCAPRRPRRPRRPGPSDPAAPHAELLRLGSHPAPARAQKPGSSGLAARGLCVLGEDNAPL
Gonadotropin-releasing hormone receptor (Homo sapiens), sequence (P30968 whole entry, looked up): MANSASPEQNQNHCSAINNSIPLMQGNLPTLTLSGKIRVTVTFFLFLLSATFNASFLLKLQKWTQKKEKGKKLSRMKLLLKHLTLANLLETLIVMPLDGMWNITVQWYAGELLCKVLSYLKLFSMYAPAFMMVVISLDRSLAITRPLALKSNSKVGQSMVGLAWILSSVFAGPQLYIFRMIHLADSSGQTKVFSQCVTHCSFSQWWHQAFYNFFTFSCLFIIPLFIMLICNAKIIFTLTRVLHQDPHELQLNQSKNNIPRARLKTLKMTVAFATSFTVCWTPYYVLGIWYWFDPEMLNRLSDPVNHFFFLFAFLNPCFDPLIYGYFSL
5-hydroxytryptamine receptor 2A (Homo sapiens), sequence (P28223 whole entry, looked up): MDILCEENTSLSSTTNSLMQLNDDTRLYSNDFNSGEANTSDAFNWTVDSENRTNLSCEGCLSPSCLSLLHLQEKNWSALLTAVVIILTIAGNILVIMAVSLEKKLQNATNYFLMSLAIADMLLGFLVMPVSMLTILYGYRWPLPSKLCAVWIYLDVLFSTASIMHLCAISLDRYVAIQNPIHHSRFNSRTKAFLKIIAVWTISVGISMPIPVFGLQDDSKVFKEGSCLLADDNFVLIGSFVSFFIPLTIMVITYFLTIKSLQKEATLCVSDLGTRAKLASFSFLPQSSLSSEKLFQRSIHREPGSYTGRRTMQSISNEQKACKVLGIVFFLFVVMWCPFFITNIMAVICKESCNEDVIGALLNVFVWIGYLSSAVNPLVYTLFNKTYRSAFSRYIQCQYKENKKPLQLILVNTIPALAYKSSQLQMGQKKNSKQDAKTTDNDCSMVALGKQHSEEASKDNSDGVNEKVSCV
Beta-2 adrenergic receptor (Homo sapiens), sequence (P07550 whole entry, looked up): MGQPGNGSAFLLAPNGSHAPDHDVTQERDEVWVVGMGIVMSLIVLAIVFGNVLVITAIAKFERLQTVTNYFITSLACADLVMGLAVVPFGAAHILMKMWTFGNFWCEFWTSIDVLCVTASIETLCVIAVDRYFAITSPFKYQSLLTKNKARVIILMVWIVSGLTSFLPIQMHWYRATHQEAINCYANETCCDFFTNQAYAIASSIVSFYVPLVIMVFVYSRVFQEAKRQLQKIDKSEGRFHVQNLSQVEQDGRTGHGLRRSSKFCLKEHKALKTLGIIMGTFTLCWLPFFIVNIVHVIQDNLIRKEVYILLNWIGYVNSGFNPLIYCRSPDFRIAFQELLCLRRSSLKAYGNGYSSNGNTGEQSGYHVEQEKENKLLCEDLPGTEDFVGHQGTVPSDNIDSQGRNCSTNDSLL
D(2) dopamine receptor (Homo sapiens), sequence (P14416 whole entry, looked up): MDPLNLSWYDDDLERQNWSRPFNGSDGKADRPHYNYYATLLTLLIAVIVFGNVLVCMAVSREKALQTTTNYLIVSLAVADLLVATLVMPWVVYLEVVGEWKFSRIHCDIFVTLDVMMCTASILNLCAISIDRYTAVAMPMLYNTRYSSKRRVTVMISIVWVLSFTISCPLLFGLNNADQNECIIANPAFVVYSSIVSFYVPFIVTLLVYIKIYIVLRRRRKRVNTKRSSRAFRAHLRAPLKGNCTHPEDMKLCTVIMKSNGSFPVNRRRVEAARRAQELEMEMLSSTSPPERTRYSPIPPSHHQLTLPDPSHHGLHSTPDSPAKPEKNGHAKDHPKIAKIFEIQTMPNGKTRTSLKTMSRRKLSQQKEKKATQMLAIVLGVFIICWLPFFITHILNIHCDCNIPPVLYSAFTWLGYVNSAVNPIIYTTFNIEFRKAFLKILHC
Muscarinic acetylcholine receptor M1 (Homo sapiens), sequence (P11229 whole entry, looked up): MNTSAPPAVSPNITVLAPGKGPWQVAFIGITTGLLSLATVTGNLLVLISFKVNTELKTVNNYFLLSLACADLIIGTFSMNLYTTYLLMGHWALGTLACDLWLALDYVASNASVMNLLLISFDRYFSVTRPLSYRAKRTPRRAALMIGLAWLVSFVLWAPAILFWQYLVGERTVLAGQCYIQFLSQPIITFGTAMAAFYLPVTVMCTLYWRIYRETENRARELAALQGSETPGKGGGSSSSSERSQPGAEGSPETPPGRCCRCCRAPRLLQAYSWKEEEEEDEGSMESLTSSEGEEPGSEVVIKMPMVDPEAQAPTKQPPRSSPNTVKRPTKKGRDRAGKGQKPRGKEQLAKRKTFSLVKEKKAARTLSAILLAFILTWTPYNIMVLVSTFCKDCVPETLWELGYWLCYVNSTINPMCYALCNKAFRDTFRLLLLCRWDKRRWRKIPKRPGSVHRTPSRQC

Row | Structure (SMILES) | Potency [1] | Potency [2] | Potency [3] | Potency [4] | Potency [5] | Potency [6] | Potency [7] | Potency [8] | Potency [9] | Potency [10] | Potency [11] | Potency [12] | Potency [13] | Potency [14] | Potency [15] | Potency [16] | Potency [17] | Potency [18] | Potency [19] | Potency [20]
1 | CC1=NN(c2ccc(S(=O)(=O)O)cc2)C(=O)C1 | inactive | inactive | inactive | inactive | inactive | inactive | inactive | inactive | inactive | inactive | inactive | inactive | inactive | inactive | inactive | inactive | inactive | inactive | inactive | inactive
2 | CC(=O)OCCOCCOCCOC(C)=O | inactive | inactive | inactive | inactive | inactive | inactive | inactive | inactive | inactive | inactive | inactive | inactive | inactive | inactive | inactive | inactive | inactive | 53.8 µM (active) and inactive | inactive | –
3 | CC(=O)N(O)CCCCCNC(=O)CCC(=O)N(O)CCCCCNC(=O)CCC(=O)N(O)CCCCCN | inactive | inactive | inactive | inactive | inactive | inactive | inactive | inactive | inactive | inactive | inactive | inactive | inactive | inactive | inactive | – | inactive | – | inactive | inactive
4 | CCCCCC1CCC(=O)O1 (centres undefined) | inactive | inactive | inactive | inactive | inactive | inactive | inactive | inactive | inactive | inactive | inactive | inactive | inactive | inactive | inactive | inactive | inactive | – | inactive | inactive
5 | ON(Cc1ccccc1)Cc1ccccc1 | inactive | inactive | inactive | inactive | inactive | inactive | inactive | inactive | inactive | inactive | inactive | inactive | inactive | inactive | inactive | inactive | inactive | inactive | inactive | inactive
6 | CCC(C)(C)C | inactive | inactive | inactive | inactive | inactive | inactive | inactive | inactive | inactive | inactive | inactive | inactive | inactive | inactive | inactive | inactive | inactive | – | inactive | inactive
7 | CCC/C=C/CO | inactive | inactive | inactive | inactive | inactive | inactive | inactive | inactive | inactive | inactive | inactive | inactive | inactive | inactive | inactive | inactive | inactive | – | inactive | inactive
